Assay results published in the supplement of paper PMC11732987, “Enantioselective OTUD7B fragment discovery through chemoproteomics screening and high-throughput optimisation” (Communications Chemistry, 2025).

What was measured:
Assay in all cases: log2 ratio of Biotin-Ahx-Ub-VS probe labelling (fragment/DMSO); higher = less target engagement (more negative = stronger competition), active = hit call of the paper (q ≤ 0.05, log2 ratio ≤ -1)
Conditions in all cases: compound concentration: 200 uM; treatment time: 3 h
OTUD6B = target: T1, OTUD6B (UniProt Q8N6M0)
T1 sequence (whole entry): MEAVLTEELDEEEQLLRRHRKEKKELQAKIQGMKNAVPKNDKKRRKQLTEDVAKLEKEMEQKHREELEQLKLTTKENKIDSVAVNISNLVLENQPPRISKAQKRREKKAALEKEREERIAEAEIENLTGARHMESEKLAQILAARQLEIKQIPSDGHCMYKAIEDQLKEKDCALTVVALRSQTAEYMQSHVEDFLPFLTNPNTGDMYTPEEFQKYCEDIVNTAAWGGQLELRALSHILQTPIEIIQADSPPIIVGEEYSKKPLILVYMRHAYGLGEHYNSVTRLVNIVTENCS
Method in brief: (§1)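 Fragment (200 µM) or vehicle was incubated for 3 h with triplicate HEK293T lysate samples of 495 µg, which were then treated with Biotin-Ahx-Ub-VS at 0.5 µM final for 1 h. Labelled DUBs were enriched on NeutrAvidin, digested with LysC and trypsin, and analysed by diaPASEF LC-MS/MS. Values are average log2 fragment/vehicle ratios from an unpaired t-test on global-median-normalised Spectronaut label-free quantities, using proteins with ≥2 unique peptides.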

OTUD7B = target: T2, OTUD7B (UniProt Q6GQQ9)
T2 sequence (whole entry): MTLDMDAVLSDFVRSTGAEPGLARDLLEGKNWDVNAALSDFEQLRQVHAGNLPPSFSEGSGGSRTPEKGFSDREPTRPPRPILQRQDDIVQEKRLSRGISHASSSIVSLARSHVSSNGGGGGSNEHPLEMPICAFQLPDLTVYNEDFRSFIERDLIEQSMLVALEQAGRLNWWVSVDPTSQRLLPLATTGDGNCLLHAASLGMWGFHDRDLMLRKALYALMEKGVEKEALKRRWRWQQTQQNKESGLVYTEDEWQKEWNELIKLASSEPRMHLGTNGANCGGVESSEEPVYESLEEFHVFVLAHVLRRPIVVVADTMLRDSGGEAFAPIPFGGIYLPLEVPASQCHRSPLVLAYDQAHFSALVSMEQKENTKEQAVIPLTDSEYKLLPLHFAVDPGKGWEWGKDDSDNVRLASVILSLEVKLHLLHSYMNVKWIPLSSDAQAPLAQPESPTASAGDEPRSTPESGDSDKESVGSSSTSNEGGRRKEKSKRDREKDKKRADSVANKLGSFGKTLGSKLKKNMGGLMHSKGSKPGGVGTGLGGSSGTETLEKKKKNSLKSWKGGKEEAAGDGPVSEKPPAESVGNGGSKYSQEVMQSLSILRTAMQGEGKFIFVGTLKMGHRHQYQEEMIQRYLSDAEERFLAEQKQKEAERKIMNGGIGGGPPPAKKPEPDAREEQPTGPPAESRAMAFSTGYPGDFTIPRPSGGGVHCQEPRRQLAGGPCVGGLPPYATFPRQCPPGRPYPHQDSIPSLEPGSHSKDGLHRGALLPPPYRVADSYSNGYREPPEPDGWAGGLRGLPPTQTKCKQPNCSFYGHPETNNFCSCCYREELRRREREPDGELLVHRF
Method in brief: as §1

PRPF8 = PRPF8 (UniProt Q6P2Q9)
Method in brief: as §1

PSMD7 = target: T3, PSMD7 (UniProt P51665)
T3 sequence (whole entry): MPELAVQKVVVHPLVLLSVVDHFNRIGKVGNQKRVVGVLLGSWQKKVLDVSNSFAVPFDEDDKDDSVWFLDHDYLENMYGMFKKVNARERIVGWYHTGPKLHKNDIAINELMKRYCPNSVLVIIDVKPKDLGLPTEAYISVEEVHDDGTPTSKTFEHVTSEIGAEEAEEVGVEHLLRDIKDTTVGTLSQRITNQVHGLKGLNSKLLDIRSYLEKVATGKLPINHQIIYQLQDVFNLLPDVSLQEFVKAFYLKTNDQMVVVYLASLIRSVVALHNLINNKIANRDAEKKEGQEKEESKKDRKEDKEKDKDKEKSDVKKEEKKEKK
Method in brief: as §1

UCHL1 = UCHL1 (UniProt P09936)
Sequence of UCHL1 (P09936 whole entry, looked up): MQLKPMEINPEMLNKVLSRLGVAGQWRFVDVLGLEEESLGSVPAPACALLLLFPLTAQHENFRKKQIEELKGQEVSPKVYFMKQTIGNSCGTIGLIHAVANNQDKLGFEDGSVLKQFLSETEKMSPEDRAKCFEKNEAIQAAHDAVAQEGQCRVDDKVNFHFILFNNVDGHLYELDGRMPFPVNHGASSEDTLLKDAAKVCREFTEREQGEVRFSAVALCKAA
Method in brief: as §1

UCHL3 = target: T4, UCHL3 (UniProt P15374)
T4 sequence (whole entry): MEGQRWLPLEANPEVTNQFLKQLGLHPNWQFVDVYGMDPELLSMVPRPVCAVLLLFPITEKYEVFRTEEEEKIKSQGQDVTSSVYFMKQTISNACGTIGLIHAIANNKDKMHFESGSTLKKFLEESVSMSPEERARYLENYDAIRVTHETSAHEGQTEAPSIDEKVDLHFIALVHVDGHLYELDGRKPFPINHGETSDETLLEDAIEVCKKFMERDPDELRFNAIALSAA
Method in brief: as §1

UCHL5 = target: T5, UCHL5 (UniProt Q9Y5K5)
T5 sequence (whole entry): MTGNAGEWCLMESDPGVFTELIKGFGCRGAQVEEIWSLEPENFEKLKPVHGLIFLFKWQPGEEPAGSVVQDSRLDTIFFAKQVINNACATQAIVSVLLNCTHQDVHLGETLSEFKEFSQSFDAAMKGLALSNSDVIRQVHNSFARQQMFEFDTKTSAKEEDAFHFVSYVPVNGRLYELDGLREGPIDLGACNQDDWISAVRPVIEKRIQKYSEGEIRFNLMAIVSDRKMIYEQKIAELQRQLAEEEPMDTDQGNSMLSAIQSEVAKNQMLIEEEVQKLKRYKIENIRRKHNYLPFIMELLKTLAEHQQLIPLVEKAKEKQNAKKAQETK
Method in brief: as §1

USP10 = USP10 (UniProt Q14694)
Sequence of USP10 (Q14694 whole entry): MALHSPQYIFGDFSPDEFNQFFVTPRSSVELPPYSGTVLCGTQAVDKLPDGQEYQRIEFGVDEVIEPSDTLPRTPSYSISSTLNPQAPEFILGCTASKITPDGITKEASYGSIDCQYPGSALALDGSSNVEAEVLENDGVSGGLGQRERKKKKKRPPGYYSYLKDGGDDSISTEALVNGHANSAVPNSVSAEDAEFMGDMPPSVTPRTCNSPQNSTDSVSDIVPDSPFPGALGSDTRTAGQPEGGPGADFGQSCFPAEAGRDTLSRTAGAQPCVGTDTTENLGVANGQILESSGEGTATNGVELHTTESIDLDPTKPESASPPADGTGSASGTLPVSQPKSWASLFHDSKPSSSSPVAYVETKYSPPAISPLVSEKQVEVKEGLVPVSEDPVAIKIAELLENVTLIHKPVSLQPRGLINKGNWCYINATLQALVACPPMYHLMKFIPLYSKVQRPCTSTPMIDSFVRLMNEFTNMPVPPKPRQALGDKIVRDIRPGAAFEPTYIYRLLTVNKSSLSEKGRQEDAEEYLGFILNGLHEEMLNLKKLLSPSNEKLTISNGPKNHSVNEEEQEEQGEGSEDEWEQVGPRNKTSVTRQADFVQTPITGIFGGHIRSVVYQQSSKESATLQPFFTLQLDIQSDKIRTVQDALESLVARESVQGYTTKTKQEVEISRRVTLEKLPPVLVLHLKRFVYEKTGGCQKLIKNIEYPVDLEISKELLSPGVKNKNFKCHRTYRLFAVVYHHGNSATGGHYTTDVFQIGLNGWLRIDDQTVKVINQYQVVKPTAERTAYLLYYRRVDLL
Method in brief: as §1

USP15 = target: T6, USP15 (UniProt Q9Y4E8)
T6 sequence (whole entry): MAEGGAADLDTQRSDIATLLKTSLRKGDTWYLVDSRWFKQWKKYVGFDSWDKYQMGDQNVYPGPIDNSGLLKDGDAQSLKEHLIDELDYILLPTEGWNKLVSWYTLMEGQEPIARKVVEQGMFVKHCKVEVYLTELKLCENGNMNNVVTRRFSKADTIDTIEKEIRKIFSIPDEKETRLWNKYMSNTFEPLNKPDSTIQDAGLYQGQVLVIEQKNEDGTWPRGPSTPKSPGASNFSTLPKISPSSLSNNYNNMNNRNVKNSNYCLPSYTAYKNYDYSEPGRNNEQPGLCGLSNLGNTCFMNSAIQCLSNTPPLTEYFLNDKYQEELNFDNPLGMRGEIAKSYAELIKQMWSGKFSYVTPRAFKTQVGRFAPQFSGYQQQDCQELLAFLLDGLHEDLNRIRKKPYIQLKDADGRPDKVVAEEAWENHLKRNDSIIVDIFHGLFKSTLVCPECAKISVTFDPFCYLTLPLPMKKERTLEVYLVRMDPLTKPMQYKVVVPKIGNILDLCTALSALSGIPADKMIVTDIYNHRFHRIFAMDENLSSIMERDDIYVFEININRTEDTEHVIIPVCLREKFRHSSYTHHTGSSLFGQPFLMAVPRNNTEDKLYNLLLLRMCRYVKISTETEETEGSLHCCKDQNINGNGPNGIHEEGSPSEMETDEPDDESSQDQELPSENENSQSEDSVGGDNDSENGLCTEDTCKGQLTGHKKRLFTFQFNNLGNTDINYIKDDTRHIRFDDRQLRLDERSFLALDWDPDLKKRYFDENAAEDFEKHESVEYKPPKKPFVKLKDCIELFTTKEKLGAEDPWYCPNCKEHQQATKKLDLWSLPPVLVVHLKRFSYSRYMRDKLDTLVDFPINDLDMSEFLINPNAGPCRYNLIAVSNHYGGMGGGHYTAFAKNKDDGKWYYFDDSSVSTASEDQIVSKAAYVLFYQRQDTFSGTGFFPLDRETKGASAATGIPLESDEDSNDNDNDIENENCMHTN
Method in brief: as §1

USP16 = USP16 (UniProt Q9Y5T5)
Sequence of USP16 (Q9Y5T5 whole entry, looked up): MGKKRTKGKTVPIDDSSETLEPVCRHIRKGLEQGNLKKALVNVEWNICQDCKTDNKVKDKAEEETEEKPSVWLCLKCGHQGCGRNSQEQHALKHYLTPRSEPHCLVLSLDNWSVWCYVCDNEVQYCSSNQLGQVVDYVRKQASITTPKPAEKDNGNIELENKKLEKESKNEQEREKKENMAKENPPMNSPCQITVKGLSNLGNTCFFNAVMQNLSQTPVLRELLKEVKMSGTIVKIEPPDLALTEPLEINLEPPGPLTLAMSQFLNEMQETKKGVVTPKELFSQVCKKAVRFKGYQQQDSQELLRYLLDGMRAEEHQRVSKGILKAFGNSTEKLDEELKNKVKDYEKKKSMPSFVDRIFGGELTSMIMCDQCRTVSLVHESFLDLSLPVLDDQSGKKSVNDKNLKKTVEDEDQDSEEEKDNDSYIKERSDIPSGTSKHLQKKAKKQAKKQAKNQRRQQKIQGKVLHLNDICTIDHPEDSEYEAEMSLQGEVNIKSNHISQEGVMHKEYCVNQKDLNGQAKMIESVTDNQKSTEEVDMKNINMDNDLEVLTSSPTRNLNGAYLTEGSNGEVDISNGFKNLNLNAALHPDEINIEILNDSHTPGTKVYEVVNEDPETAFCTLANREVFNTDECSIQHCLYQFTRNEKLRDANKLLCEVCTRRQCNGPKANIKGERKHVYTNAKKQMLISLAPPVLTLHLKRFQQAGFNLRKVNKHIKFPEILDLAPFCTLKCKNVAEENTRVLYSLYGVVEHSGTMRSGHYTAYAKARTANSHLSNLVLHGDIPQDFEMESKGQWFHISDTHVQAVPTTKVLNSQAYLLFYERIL
Method in brief: as §1

Measured: log2 ratio of Biotin-Ahx-Ub-VS probe labelling

Cc1noc(N2CCN(C(=O)CCl)CC2)n1.Cl
inactive: OTUD6B -0.229 | OTUD7B -0.413 | PRPF8 -0.079 | PSMD7 0.128 | UCHL3 0.0214 | UCHL5 -0.188 | USP10 -0.076 | USP15 -0.285 | USP16 0.132
active: UCHL1 -1.52
